Experimental data as given in paper PMC7862700, “An all-to-all approach to the identification of sequence-specific readers for epigenetic DNA modifications on cytosine”.

Key:
Experiment in all cases: DAPPL (digital affinity profiling via proximity ligation, sequencing); 10 mM Tris-HCl pH 7.5, 50 mM NaCl, 1 mM DTT, 4% glycerol, room temperature, 30 min; GST-TFs on glutathione beads, 16-mer random dsDNA library, 0.1% formaldehyde crosslink after washing; high values mean tight binding
ELK1 = target: T1, ELK1 (Homo sapiens, UniProt P19419 1-428); conditions: protein: recombinant; tags: N-terminal GST; dsDNA, one strand shown
T1 sequence: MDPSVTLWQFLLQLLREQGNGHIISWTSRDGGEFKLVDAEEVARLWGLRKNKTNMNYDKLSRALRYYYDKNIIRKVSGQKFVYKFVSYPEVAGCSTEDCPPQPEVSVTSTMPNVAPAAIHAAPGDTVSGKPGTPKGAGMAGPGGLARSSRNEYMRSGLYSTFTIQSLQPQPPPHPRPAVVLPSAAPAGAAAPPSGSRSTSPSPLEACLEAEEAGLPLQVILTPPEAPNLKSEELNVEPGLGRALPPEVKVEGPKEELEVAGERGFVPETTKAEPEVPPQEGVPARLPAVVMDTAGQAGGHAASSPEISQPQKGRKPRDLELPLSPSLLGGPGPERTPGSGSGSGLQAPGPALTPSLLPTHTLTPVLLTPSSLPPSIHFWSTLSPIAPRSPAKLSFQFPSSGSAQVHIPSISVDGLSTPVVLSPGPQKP
Procedure, shortened: (§1)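 Binding signal is each hexamer's read frequency for a factor divided by its frequency in the tag-only sample. The factors were GST-fused human transcription factors from yeast, captured on glutathione beads, DNA-barcoded and pooled with that sample. Pools were incubated with 200 nmole of a random double-stranded 16-mer DNA library in Tris/NaCl/DTT/glycerol buffer at room temperature for 30 min, then washed, crosslinked with 0.1% formaldehyde, proximity-ligated with BsaI/T4 ligase (1 h, 37 °C), PCR-amplified and sequenced on an Illumina NextSeq500.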

GABPA = target: T2, GABPA (Homo sapiens, UniProt Q06546 1-454); conditions: protein: recombinant; tags: N-terminal GST; dsDNA, one strand shown
T2 sequence: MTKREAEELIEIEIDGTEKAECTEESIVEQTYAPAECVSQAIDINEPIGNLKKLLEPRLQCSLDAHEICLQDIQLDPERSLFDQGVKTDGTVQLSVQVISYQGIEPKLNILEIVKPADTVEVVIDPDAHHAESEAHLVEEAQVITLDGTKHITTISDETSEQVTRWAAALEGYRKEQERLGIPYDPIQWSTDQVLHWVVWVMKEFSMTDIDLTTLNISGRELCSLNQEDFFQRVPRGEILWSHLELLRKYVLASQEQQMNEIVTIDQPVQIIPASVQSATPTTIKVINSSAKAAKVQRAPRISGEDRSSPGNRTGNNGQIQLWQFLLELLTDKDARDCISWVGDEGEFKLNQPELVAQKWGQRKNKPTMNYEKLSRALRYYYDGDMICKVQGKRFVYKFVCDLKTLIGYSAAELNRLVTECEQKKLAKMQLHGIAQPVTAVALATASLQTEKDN
Procedure, shortened: as §1

ERG = target: T3, ERG (Homo sapiens, UniProt P11308 1-479); conditions: protein: recombinant; tags: N-terminal GST; dsDNA, one strand shown
T3 sequence: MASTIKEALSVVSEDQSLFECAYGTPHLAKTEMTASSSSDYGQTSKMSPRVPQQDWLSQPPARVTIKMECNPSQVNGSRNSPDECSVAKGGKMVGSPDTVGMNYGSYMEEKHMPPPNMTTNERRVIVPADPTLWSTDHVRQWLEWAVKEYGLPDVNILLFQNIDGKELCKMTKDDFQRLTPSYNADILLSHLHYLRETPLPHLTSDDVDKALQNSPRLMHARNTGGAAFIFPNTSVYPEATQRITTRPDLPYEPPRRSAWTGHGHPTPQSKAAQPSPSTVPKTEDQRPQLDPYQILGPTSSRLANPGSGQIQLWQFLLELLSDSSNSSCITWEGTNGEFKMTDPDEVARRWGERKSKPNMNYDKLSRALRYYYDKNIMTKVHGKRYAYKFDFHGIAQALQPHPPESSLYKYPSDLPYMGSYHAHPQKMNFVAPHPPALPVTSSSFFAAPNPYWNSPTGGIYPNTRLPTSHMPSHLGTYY
Procedure, shortened: as §1

ELF1 = ELF1 (Homo sapiens, UniProt P32519 1-619); conditions: protein: recombinant; tags: N-terminal GST; dsDNA, one strand shown
Chain of ELF1 (P32519 whole entry): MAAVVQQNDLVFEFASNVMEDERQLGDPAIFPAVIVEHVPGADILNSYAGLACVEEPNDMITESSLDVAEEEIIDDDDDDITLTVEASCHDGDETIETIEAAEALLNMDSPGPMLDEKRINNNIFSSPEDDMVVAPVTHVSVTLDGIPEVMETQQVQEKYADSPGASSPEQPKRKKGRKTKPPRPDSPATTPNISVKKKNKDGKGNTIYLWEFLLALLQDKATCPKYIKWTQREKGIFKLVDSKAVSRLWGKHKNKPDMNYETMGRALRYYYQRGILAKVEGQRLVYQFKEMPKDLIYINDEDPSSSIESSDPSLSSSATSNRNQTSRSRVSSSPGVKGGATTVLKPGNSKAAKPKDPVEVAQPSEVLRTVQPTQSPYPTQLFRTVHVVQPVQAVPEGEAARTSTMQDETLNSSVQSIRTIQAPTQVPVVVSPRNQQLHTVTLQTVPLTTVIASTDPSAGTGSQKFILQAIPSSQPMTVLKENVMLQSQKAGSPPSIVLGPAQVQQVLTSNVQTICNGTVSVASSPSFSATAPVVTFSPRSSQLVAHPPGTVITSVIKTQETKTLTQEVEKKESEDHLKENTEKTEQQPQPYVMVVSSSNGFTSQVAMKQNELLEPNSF
Procedure, shortened: as §1

EHF = target: T4, EHF (Homo sapiens, UniProt Q9NZC4 1-300); conditions: protein: recombinant; tags: N-terminal GST; dsDNA, one strand shown
T4 sequence: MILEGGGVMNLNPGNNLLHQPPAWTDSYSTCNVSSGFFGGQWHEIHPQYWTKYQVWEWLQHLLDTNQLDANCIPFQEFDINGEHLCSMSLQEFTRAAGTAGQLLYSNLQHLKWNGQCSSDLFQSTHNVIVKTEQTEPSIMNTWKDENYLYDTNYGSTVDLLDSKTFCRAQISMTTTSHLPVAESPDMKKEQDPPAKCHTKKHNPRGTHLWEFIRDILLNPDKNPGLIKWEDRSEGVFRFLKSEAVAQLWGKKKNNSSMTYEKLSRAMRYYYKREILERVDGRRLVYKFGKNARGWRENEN
Procedure, shortened: as §1

HSF1 = HSF1 (Homo sapiens, UniProt Q00613 1-529); conditions: protein: recombinant; tags: N-terminal GST; chain copies: 3; dsDNA, one strand shown
Chain of HSF1 (Q00613 whole entry): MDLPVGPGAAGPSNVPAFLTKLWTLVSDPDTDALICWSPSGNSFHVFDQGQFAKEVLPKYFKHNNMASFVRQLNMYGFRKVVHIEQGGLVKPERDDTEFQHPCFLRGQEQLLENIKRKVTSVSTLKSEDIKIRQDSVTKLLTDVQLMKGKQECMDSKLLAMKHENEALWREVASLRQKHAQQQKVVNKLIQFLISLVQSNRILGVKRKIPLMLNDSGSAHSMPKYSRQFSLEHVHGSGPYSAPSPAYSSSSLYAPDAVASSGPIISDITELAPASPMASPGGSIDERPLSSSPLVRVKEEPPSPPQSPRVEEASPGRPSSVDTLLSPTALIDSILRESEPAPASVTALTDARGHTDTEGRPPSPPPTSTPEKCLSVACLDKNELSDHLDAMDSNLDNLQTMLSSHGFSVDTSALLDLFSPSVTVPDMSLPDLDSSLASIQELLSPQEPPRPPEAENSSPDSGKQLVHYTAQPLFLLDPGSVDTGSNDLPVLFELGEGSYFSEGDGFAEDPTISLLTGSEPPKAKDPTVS
Procedure, shortened: as §1

SPIC = target: T5, SPIC (Homo sapiens, UniProt Q8N5J4 1-248); conditions: protein: recombinant; tags: N-terminal GST; dsDNA, one strand shown
T5 sequence: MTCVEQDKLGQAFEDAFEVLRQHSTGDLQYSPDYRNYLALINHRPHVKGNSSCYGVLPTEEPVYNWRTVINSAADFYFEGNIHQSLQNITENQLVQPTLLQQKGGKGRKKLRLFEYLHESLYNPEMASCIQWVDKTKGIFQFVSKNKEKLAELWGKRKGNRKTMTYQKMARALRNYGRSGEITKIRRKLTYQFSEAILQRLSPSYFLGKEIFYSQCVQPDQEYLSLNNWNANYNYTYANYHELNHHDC
Procedure, shortened: as §1

CRX = CRX (Homo sapiens, UniProt O43186 1-299); conditions: protein: recombinant; tags: N-terminal GST; dsDNA, one strand shown
Chain of CRX (O43186 whole entry): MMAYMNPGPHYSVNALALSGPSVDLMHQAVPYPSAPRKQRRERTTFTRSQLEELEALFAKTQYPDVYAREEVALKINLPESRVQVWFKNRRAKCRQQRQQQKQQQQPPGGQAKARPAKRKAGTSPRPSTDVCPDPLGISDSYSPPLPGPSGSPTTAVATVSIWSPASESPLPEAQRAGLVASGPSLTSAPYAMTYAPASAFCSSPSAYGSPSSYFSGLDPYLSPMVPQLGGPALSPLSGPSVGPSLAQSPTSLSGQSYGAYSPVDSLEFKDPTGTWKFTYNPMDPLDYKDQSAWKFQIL
Procedure, shortened: as §1

ERF = target: T6, ERF (Homo sapiens, UniProt P50548 1-548); conditions: protein: recombinant; tags: N-terminal GST; dsDNA, one strand shown
T6 sequence: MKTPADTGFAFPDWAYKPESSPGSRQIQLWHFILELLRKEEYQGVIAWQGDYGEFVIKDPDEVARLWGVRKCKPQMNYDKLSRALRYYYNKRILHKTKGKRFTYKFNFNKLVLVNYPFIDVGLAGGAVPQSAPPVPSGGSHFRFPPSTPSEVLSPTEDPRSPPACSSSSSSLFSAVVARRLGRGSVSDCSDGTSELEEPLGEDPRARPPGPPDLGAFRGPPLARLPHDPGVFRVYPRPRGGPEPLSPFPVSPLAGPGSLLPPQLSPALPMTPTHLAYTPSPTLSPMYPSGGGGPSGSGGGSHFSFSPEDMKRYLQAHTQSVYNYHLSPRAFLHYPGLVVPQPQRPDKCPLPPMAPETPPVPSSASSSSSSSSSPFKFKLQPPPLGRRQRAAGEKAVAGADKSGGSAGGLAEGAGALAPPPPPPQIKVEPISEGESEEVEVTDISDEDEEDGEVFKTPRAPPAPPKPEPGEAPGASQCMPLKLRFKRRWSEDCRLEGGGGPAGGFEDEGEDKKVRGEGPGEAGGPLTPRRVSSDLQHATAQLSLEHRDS
Procedure, shortened: as §1

SPI1 = SPI1 (Homo sapiens, UniProt P17947 1-270); conditions: protein: recombinant; tags: N-terminal GST; dsDNA, one strand shown
Procedure, shortened: as §1

ELK4 = target: T7, ELK4 (Homo sapiens, UniProt P28324-2 1-405); conditions: protein: recombinant; tags: N-terminal GST; dsDNA, one strand shown
T7 sequence: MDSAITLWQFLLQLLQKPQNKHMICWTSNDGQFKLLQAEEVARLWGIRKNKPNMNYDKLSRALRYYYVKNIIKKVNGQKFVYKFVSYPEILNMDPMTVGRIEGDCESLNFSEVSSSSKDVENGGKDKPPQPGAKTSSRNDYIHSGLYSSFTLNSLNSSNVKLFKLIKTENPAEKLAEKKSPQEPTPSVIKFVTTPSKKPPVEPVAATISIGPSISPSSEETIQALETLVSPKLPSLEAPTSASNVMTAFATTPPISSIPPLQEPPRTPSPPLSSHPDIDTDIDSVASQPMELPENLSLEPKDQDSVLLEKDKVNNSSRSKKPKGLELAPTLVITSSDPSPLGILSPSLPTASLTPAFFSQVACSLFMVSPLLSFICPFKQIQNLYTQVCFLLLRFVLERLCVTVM
Procedure, shortened: as §1

ETV2 = target: T8, ETV2 (Homo sapiens, UniProt O00321 1-342); conditions: protein: recombinant; tags: N-terminal GST; dsDNA, one strand shown
T8 sequence: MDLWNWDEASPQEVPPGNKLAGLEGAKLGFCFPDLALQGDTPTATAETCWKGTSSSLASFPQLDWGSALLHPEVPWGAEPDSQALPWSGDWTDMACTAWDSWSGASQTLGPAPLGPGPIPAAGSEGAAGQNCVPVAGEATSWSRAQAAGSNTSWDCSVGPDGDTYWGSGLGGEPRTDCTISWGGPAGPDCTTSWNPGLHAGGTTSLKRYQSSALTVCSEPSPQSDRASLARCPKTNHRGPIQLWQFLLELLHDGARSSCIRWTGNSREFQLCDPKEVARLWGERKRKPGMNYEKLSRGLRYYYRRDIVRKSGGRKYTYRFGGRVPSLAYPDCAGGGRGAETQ
Procedure, shortened: as §1

ETV3L = target: T9, ETV3L (Homo sapiens, UniProt Q6ZN32 1-361); conditions: protein: recombinant; tags: N-terminal GST; dsDNA, one strand shown
T9 sequence: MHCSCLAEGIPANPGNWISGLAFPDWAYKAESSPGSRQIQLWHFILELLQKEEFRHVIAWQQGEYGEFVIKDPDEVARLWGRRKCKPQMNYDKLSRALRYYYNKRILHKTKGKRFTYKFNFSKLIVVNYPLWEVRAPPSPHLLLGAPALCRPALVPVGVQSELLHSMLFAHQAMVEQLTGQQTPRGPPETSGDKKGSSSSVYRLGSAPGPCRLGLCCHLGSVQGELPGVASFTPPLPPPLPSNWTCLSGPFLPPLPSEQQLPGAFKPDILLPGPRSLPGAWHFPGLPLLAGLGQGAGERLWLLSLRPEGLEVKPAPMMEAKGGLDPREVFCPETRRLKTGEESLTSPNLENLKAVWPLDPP
Procedure, shortened: as §1

ELF5 = target: T10, ELF5 (Homo sapiens, UniProt Q9UKW6-2 1-255); conditions: protein: recombinant; tags: N-terminal GST; dsDNA, one strand shown
T10 sequence: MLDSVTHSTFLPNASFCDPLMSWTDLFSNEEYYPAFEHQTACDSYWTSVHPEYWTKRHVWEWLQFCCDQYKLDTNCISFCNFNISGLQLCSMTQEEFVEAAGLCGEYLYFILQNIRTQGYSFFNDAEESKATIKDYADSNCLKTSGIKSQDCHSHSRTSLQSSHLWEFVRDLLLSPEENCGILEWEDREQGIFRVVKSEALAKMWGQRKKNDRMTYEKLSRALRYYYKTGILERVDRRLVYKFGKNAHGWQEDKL
Procedure, shortened: as §1

ETV3 = target: T11, ETV3 (Homo sapiens, UniProt P41162-2 1-143); conditions: protein: recombinant; tags: N-terminal GST; dsDNA, one strand shown
T11 sequence: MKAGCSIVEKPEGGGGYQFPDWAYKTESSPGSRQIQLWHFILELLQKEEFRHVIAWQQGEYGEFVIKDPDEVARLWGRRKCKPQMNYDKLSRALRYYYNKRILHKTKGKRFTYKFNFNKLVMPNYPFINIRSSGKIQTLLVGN
Procedure, shortened: as §1

ETV6 = ETV6 (Homo sapiens, UniProt P41212 1-452); conditions: protein: recombinant; tags: N-terminal GST; dsDNA, one strand shown
Chain of ETV6 (P41212 whole entry): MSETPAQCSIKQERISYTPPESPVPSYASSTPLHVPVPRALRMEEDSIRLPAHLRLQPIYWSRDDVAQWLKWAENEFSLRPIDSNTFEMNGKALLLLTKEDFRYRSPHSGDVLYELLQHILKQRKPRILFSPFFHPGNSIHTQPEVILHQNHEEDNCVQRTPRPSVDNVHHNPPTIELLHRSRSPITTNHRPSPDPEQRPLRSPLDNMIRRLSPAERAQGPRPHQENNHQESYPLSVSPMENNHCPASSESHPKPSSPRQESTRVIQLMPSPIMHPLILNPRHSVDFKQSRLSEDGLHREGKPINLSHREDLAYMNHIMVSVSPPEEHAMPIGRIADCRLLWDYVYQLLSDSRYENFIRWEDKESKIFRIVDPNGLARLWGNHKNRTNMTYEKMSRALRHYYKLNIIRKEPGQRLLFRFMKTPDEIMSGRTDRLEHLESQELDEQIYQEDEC
Procedure, shortened: as §1

ACTAGA
binding signal (ELK1): 1.02 fold enrichment (6-mer frequency, TF over GST control) | binding signal (GABPA): 1.01 fold enrichment (6-mer frequency, TF over GST control) | binding signal (ERG): 1 fold enrichment (6-mer frequency, TF over GST control) | binding signal (ELF1): 1.02 fold enrichment (6-mer frequency, TF over GST control) | binding signal (EHF): 1.01 fold enrichment (6-mer frequency, TF over GST control) | binding signal (HSF1): 2.1 fold enrichment (6-mer frequency, TF over GST control) | binding signal (SPIC): 1.03 fold enrichment (6-mer frequency, TF over GST control) | binding signal (CRX): 1.16 fold enrichment (6-mer frequency, TF over GST control) | binding signal (ERF): 1.05 fold enrichment (6-mer frequency, TF over GST control)

AGTATA
binding signal (ELK1): 1.05 fold enrichment (6-mer frequency, TF over GST control) | binding signal (ERG): 1 fold enrichment (6-mer frequency, TF over GST control) | binding signal (SPI1): 1.04 fold enrichment (6-mer frequency, TF over GST control) | binding signal (HSF1): 1.01 fold enrichment (6-mer frequency, TF over GST control) | binding signal (SPIC): 1.07 fold enrichment (6-mer frequency, TF over GST control) | binding signal (ELK4): 1.03 fold enrichment (6-mer frequency, TF over GST control) | binding signal (ETV2): 1.06 fold enrichment (6-mer frequency, TF over GST control) | binding signal (CRX): 1.07 fold enrichment (6-mer frequency, TF over GST control) | binding signal (ERF): 1.01 fold enrichment (6-mer frequency, TF over GST control) | binding signal (ETV3L): 1.02 fold enrichment (6-mer frequency, TF over GST control) | binding signal (ELF5): 1.03 fold enrichment (6-mer frequency, TF over GST control) | binding signal (ETV3): 1 fold enrichment (6-mer frequency, TF over GST control) | binding signal (ETV6): 1.06 fold enrichment (6-mer frequency, TF over GST control)

ACAGAA
binding signal (HSF1): 1.27 fold enrichment (6-mer frequency, TF over GST control)
